Laboratory results published in ChEMBL document CHEMBL4513154, “CO-ADD screening of Jain University (India) compounds”.
Potency and affinity values are given separately.

system: Staphylococcus aureus; conditions: Concentration 32 ug.mL-1; ASSAY_TEST Inhibition of Bacterial Growth; detection method Absorption (OD600); MEDIA CAMHB; plate type 384well; NBS; CORNING #3640; time 18 hr

| SMILES | Inhibition [%] |
| --- | --- |
| N#Cc1ccccc1-c1ccc(Cn2c(-c3cscn3)nc3ccccc32)cc1 | 0.09 |
| Cn1c(-c2cscn2)nc2cc(Cl)ccc21 | -4.5 |
| Clc1ccc2nc(-c3cscn3)n(Cc3ccccc3)c2c1 | -8.96 |
| N#Cc1ccccc1-c1ccc(Cn2c(-c3cscn3)nc3ccc(Cl)cc32)cc1 | -8.21 |
| CC(C)c1ccc(Cn2c(-c3cscn3)nc3c(Cl)cccc32)cc1 | 1.32 |
| CCc1ccc(Nc2nc(N)c(-c3nc4ccccc4c(=O)n3-c3ccccc3)s2)cc1 | 14.54 |
| O=[N+]([O-])c1ccc(Cn2c(-c3cscn3)nc3ccccc32)cc1 | 0.92 |
| CCc1ccc(Nc2nc(N)c(-c3nc4ccccc4c(=O)n3-c3ccc(CC)cc3)s2)cc1 | 1.66 |
| N#Cc1ccccc1-c1ccc(Cn2c(-c3cscn3)nc3c(Cl)cccc32)cc1 | 2.86 |
| Nc1nc(Nc2ccc(Cl)cc2)sc1-c1nc2ccccc2c(=O)n1-c1ccccc1 | 3.07 |
| Nc1nc(Nc2ccccc2)sc1-c1nc2ccccc2c(=O)n1-c1ccc(Cl)cc1 | 3.1 |
| Clc1ccc2c(c1)nc(-c1cscn1)n2Cc1ccccc1 | -3.7 |
| CCc1ccc(Nc2nc(N)c(-c3nc4ccccc4c(=O)n3-c3ccc(Cl)cc3)s2)cc1 | 11.42 |
| Fc1cc(Cn2c(-c3cscn3)nc3c(Cl)cccc32)cc(C(F)(F)F)c1 | 6.77 |
| N#Cc1ccccc1-c1ccc(Cn2c(-c3cscn3)nc3cc(Cl)ccc32)cc1 | -3.28 |
| Cn1c(-c2cscn2)nc2c(Cl)cccc21 | -0.57 |
| CCc1ccc(-n2c(-c3sc(Nc4ccccc4)nc3N)nc3ccccc3c2=O)cc1 | 9.22 |
| Nc1nc(Nc2ccccc2)sc1-c1nc2ccccc2c(=O)n1-c1ccccc1 | 10.63 |
| N#Cc1ccc(Cn2c(-c3cscn3)nc3c(Cl)cccc32)cc1 | -3.58 |
| N=C(Nc1ccccc1)c1cscn1 | -2.93 |
| Clc1cccc2[nH]c(-c3cscn3)nc12 | -11.71 |
| Clc1cccc2c1nc(-c1cscn1)n2Cc1ccccc1 | -5.58 |
| N=C(Nc1ccccc1Cl)c1cscn1 | 4.17 |
